Among the data in article PMC7862700, “An all-to-all approach to the identification of sequence-specific readers for epigenetic DNA modifications on cytosine” are binding signal values, retold here.

Common to all, as to assay: DAPPL (digital affinity profiling via proximity ligation, sequencing); 10 mM Tris-HCl pH 7.5, 50 mM NaCl, 1 mM DTT, 4% glycerol, room temperature, 30 min; GST-TFs on glutathione beads, 16-mer random dsDNA library, 0.1% formaldehyde crosslink after washing; high values mean tight binding
What all share (details): protein: recombinant; tags: N-terminal GST; dsDNA, one strand shown

For assay [1], the target named is T1, FLI1 (Homo sapiens, UniProt Q01543 1-452).
T1 sequence: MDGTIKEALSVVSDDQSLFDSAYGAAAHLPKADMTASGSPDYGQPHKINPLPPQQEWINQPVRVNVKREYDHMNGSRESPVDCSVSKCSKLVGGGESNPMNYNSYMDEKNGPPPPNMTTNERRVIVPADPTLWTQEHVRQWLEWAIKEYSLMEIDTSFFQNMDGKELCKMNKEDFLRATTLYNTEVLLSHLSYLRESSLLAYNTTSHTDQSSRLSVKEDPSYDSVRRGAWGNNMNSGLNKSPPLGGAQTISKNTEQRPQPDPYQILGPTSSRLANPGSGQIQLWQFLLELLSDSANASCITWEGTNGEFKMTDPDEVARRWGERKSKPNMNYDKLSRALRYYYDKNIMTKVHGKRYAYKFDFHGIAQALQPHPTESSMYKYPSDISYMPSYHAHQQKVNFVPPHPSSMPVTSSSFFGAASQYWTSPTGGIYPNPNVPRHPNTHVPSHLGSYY
Summed up:
(§1)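 Binding signal is defined as a hexamer's read frequency for one factor over its frequency for the tag-only sample. To obtain reads, GST-fused human transcription factors were expressed in yeast, captured on glutathione beads, barcoded with DNA and pooled with that sample. Pools met 200 nmole of a 16-mer random double-stranded DNA library in Tris/NaCl/DTT/glycerol buffer for 30 min at room temperature before washing, 0.1% formaldehyde crosslinking, proximity ligation (BsaI/T4 ligase, 1 h, 37 °C), PCR and Illumina NextSeq500 sequencing.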

For assay [2], the target named is T2, ELK1 (Homo sapiens, UniProt P19419 1-428).
T2 sequence: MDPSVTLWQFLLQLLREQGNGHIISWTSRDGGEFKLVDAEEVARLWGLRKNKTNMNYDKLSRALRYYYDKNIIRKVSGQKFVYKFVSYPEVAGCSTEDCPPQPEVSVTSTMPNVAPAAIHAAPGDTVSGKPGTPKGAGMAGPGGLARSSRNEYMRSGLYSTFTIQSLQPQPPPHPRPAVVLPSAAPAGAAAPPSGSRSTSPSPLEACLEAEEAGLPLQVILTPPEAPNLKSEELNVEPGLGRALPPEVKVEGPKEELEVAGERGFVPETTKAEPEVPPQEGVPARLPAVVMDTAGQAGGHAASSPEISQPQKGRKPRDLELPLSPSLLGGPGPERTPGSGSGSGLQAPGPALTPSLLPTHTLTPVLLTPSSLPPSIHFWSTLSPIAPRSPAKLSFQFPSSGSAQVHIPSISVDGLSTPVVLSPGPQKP
Summed up:
as §1

In assay [3] the target is T3, GABPA (Homo sapiens, UniProt Q06546 1-454).
T3 sequence: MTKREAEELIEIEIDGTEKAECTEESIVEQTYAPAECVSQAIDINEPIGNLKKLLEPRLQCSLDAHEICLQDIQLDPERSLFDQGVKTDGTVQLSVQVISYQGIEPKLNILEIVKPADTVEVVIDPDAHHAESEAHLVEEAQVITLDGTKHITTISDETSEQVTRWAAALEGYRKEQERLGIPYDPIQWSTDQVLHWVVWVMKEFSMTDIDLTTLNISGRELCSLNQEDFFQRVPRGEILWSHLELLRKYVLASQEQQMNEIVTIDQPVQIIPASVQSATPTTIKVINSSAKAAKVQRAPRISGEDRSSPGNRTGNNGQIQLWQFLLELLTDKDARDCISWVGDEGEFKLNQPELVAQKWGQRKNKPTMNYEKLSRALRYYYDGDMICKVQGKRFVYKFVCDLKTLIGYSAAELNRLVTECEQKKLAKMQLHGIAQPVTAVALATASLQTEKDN
Summed up:
as §1

For assay [4], the target named is T4, ERG (Homo sapiens, UniProt P11308 1-479).
T4 sequence: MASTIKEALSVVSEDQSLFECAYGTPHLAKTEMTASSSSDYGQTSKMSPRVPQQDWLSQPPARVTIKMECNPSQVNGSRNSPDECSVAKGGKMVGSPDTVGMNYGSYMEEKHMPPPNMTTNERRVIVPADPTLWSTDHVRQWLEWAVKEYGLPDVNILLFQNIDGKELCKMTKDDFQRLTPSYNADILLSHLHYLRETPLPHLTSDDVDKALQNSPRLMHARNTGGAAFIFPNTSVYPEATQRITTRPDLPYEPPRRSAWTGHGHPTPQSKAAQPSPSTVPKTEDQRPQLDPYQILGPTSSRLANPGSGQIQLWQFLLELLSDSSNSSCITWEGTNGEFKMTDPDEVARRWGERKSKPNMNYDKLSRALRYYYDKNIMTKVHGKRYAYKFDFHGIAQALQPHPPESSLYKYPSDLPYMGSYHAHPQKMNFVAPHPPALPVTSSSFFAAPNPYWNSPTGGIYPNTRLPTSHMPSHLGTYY
Summed up:
as §1

In assay [5] the target is ELF1 (Homo sapiens, UniProt P32519 1-619). The gist of the method: as §1
Assay [6] deals with T5, EHF (Homo sapiens, UniProt Q9NZC4 1-300).
T5 sequence: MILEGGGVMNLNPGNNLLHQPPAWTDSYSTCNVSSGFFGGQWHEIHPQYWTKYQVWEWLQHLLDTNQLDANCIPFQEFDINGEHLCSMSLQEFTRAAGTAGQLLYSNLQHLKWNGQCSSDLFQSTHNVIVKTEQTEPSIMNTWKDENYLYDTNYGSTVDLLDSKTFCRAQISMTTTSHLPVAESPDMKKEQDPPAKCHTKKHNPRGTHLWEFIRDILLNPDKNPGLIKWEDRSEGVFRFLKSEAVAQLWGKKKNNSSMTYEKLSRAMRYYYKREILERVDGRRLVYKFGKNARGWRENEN
Summed up: as §1

The target in assay [7] is SPI1 (Homo sapiens, UniProt P17947 1-270). Summed up:
as §1

For assay [8], the target named is SPIB (Homo sapiens, UniProt Q01892 1-262). Summed up:
as §1

The target in assay [9] is T6, ELK3 (Homo sapiens, UniProt P41970 1-407).
T6 sequence: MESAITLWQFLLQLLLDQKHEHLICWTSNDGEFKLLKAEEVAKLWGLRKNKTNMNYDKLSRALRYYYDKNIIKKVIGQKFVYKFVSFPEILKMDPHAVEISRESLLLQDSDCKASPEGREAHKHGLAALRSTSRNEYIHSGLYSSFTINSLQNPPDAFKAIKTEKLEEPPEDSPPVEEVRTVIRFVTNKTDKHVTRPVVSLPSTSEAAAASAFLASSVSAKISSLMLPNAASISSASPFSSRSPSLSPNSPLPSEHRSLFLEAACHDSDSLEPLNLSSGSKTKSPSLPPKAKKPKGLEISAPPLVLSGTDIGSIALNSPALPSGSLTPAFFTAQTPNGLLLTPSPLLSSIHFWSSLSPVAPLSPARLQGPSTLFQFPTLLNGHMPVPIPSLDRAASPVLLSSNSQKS
The gist of the method:
as §1

Chain of ELF1 (P32519 whole entry): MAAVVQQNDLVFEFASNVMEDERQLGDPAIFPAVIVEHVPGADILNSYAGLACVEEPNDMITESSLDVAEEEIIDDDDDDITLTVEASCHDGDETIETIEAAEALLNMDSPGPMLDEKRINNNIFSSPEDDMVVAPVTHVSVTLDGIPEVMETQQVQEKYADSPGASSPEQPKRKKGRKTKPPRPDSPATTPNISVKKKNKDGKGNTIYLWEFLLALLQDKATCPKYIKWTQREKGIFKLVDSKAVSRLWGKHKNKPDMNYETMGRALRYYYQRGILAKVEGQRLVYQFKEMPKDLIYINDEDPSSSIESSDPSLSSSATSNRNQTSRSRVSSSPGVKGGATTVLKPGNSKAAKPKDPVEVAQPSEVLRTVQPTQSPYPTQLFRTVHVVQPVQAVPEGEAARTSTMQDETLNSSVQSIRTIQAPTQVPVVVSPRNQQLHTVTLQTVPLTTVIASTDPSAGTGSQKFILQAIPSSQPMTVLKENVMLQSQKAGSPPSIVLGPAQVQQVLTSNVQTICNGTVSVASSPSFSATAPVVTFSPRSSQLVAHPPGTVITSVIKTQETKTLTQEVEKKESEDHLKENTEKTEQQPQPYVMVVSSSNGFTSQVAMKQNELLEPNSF
Chain of SPIB (Q01892 whole entry): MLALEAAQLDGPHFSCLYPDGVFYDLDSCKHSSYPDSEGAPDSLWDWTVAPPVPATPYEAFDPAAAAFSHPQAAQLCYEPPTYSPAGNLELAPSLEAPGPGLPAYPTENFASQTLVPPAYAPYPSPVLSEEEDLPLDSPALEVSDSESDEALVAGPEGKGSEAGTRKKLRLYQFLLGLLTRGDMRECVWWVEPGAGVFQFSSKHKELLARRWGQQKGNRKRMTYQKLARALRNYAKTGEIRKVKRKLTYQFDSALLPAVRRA

As to CCGATA, the binding signal in [1] is 1.16 fold enrichment (6-mer frequency, TF over GST control); in assay [2], 1.13 fold enrichment (6-mer frequency, TF over GST control); in [3], 1.14 fold enrichment (6-mer frequency, TF over GST control); in [4] it was 1.14 fold enrichment (6-mer frequency, TF over GST control); in assay [5], 1.17 fold enrichment (6-mer frequency, TF over GST control); in assay [6], 1.18 fold enrichment (6-mer frequency, TF over GST control). Moreover, the binding signal in assay [7] was 1.09 fold enrichment (6-mer frequency, TF over GST control); in assay [8], 1.03 fold enrichment (6-mer frequency, TF over GST control); in [9], 1.14 fold enrichment (6-mer frequency, TF over GST control).
As to ACATTA, the binding signal is 1.17 fold enrichment (6-mer frequency, TF over GST control) in [1]; 1.16 fold enrichment (6-mer frequency, TF over GST control) in assay [2]; 1.17 fold enrichment (6-mer frequency, TF over GST control) in assay [3]; 1.08 fold enrichment (6-mer frequency, TF over GST control) in assay [4]; 1.19 fold enrichment (6-mer frequency, TF over GST control) in [5]; 1.17 fold enrichment (6-mer frequency, TF over GST control) in assay [6]. Further, the binding signal in assay [7] is 1.06 fold enrichment (6-mer frequency, TF over GST control); in assay [8] it was 1.2 fold enrichment (6-mer frequency, TF over GST control); in [9] it was 1.08 fold enrichment (6-mer frequency, TF over GST control).
On to AAATAT, for which the binding signal in [1] was 1.24 fold enrichment (6-mer frequency, TF over GST control); in [2], 1.34 fold enrichment (6-mer frequency, TF over GST control); in [3] it was 1.33 fold enrichment (6-mer frequency, TF over GST control); in assay [4], 1.34 fold enrichment (6-mer frequency, TF over GST control); in assay [5] it was 1.37 fold enrichment (6-mer frequency, TF over GST control); in assay [6] it was 1.31 fold enrichment (6-mer frequency, TF over GST control). Also, the binding signal in [7] was 1.32 fold enrichment (6-mer frequency, TF over GST control); in assay [8], 1.47 fold enrichment (6-mer frequency, TF over GST control); in assay [9], 1.38 fold enrichment (6-mer frequency, TF over GST control).
Turning to TGGATG, the binding signal in assay [1] is 1.33 fold enrichment (6-mer frequency, TF over GST control); in assay [2] it was 1.37 fold enrichment (6-mer frequency, TF over GST control); in assay [3], 1.47 fold enrichment (6-mer frequency, TF over GST control); in [4] it was 1.32 fold enrichment (6-mer frequency, TF over GST control); in assay [5] it was 1.48 fold enrichment (6-mer frequency, TF over GST control); in assay [6], 1.5 fold enrichment (6-mer frequency, TF over GST control). In addition, the binding signal in [7] is 1.37 fold enrichment (6-mer frequency, TF over GST control); in assay [8], 1.64 fold enrichment (6-mer frequency, TF over GST control); in assay [9] it was 1.49 fold enrichment (6-mer frequency, TF over GST control).
CTCTGC: the binding signal in assay [1] was 1.71 fold enrichment (6-mer frequency, TF over GST control); in assay [2] it was 1.6 fold enrichment (6-mer frequency, TF over GST control); in assay [3], 1.56 fold enrichment (6-mer frequency, TF over GST control); in assay [4] it was 1.46 fold enrichment (6-mer frequency, TF over GST control); in [5], 1.58 fold enrichment (6-mer frequency, TF over GST control); in [6], 1.57 fold enrichment (6-mer frequency, TF over GST control). Further, the binding signal is 1.53 fold enrichment (6-mer frequency, TF over GST control) in assay [7]; 1.52 fold enrichment (6-mer frequency, TF over GST control) in assay [8]; 1.4 fold enrichment (6-mer frequency, TF over GST control) in assay [9].
Consider ACGATT, for which the binding signal in [1] is 1.44 fold enrichment (6-mer frequency, TF over GST control); in assay [2] it was 1.31 fold enrichment (6-mer frequency, TF over GST control); in assay [3], 1.29 fold enrichment (6-mer frequency, TF over GST control); in assay [4], 1.34 fold enrichment (6-mer frequency, TF over GST control); in assay [5] it was 1.32 fold enrichment (6-mer frequency, TF over GST control); in assay [6] it was 1.32 fold enrichment (6-mer frequency, TF over GST control). The binding signal is 1.31 fold enrichment (6-mer frequency, TF over GST control) in assay [7]; 1.3 fold enrichment (6-mer frequency, TF over GST control) in assay [8]; 1.38 fold enrichment (6-mer frequency, TF over GST control) in assay [9].
Take TCAATA: the binding signal is 1.21 fold enrichment (6-mer frequency, TF over GST control) in [1]; 1.17 fold enrichment (6-mer frequency, TF over GST control) in assay [2]; 1.24 fold enrichment (6-mer frequency, TF over GST control) in assay [3]; 1.14 fold enrichment (6-mer frequency, TF over GST control) in assay [4]; 1.17 fold enrichment (6-mer frequency, TF over GST control) in [5]; 1.14 fold enrichment (6-mer frequency, TF over GST control) in assay [6]. The binding signal was 1.23 fold enrichment (6-mer frequency, TF over GST control) in assay [7]; 1.06 fold enrichment (6-mer frequency, TF over GST control) in [8]; 1.2 fold enrichment (6-mer frequency, TF over GST control) in assay [9].
